# PTPN22 act = LYP phosphatase activators, primary screen, biochemical, DiFMUP fluorescence, 2 µM. activation, % at 2 µM. Tyrosine-protein phosphatase non-receptor type 22 (Homo sapiens), Q9Y2R2. recombinant LYP; 0 = plate median, 100 = signal doubled. 96,000 tested, 0.11% active;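 active = activation at 2 µM above a set limit, the mean plus 5 SD, cut at about 37% in these data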
# PLAP act = PLAP enzyme activators, biochemical, luminescence, HTS. activation fold at 20 µM. purified PLAP enzyme, luminescent substrate read-out; active compounds read high. 96,000 tested, 1.2% active; in the data active = activation fold above about 2
# Target sequence (P05187 whole entry, looked up): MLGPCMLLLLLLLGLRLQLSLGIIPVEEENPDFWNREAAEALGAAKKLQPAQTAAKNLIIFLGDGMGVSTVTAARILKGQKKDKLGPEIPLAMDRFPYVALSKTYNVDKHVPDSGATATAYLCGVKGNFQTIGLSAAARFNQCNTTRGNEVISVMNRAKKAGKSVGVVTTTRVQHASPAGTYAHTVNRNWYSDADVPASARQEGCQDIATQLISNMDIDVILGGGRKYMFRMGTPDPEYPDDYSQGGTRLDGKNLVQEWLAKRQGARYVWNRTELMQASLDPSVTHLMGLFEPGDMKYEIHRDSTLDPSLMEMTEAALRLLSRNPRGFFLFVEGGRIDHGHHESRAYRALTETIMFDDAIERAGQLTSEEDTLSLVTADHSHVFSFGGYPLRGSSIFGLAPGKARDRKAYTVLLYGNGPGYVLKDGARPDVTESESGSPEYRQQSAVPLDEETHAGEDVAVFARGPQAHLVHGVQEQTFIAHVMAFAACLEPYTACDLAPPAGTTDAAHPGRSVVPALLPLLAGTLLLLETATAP
# TNAP act mid DEA = human TNAP enzyme activators, primary screen, biochemical, luminescent, intermediate phosphate acceptor level. Alkaline phosphatase, tissue-nonspecific isozyme (Homo sapiens), P05186. purified TNAP, CDP-star luminescence, 100 mM DEA, 30 min; active compounds read high; scale: 0 levamisole-inhibited, 1 vehicle-only enzyme. 64,000 tested, under 10 active. activation factor at 20 µM. AID 813, 2007;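 active = activation factor of at least 2 at 20 µM, relative to controls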
# MT1-MMP txn act = MT1-MMP promoter reporter activation – cell-based, luciferase luminescence, primary screen. AID 750, 2007. 86,000 tested, 0.16% active. activation factor at 10 µM. HT1080 MT1-MMP promoter luciferase reporter, overnight; active compounds read high;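 active = activation factor of at least 2 for MT1-MMP transcription at 10 µM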
# LYP inh 2 = PTPN22 phosphatase inhibitors, primary screen, biochemical, DiFMUP fluorescence, 2 µM; recombinant LYP catalytic domain; inhibition, % at 2 µM; 96,000 tested, 0.21% active; AID 640, 2007;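 active = inhibition at 2 µM at or above a set limit, the screen mean plus 3 SD, cut at about 24% in these data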;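 note: 0% = DMSO with enzyme and 100% = enzyme fully blocked by orthovanadate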
# * marks the source's active call; other numbers are inactive results; x = no result shown. Sampled rows, rich in hits. Any-hit rate of the full collection: about 1.6%.
SMILES,PTPN22 act,PLAP act,TNAP act mid DEA,MT1-MMP txn act,LYP inh 2
Cc1cc(-c2nnc3n2N=C(c2ccc(-c4ccccc4)cc2)CS3)n[nH]1,-3.3,1.1,1,1.1,1.4
Cc1nn(CC(=O)NNC(=S)Nc2ccccc2)c(C)c1[N+](=O)[O-],-4.6,1.9,x,x,8.4
COCc1cc(=O)[nH]c(Nc2nc(C)c3ccc(C)cc3n2)n1,x,x,1.1,0.7,x
N#CC1=C(N)Oc2n[nH]c(-c3cccs3)c2C1C1C=CCCC1 (stereo not drawn),15.8,0.8,x,1,-14.0
CC(=O)N1CC=CC1(CC(C)C)C(=O)NCC1CC1 (stereo not drawn),x,x,x,1,x
O=C(Nc1nc(N2C(=O)c3ccccc3C2=O)n(-c2ccccc2)n1)c1ccc(F)cc1,16.8,2.1*,x,1.1,-14.8
CCOC(=O)N1CCC(N2CCN(S(=O)(=O)c3ccc(Cl)cc3)CC2)CC1,27.5,2*,x,1.2,-25.7
Cc1ccc2c(C)nc(Nc3nc(CSc4nnnn4-c4ccccc4)cc(=O)[nH]3)nc2c1,x,2.2*,1,0.8,x
CC1=NOC(=O)/C1=C\c1ccc(-c2cccc(Cl)c2)o1,11.0,1.2,x,1.3,-9.5
CCOCCn1c(CN(Cc2ccccc2)Cc2ccccc2)nc2c1c(=O)n(C)c(=O)n2C,x,1.6,0.9,1,x
O=C1CCC(=O)N1c1nc2n(n1)C(c1ccccc1)C=C(c1ccc(Br)cc1)N2 (stereo not drawn),-5.3,2*,1,1.1,4.2
Oc1ccc(CN2CCCCC2)c2cccnc12,4.0,x,x,1.2,-5.0
c1coc(Cn2c(SCc3nc4ccccc4[nH]3)nnc2-c2cnccn2)c1,-4.9,2.2*,1,1.3,2.9
COC(=O)Cc1cc(=O)[nH]c(Nc2nc3ccccc3o2)n1,-4.5,2.6*,0.6,1.2,8.3
COc1ccc(NC(=S)N2C3CCC2CC(NC(=O)NC24CC5CC(CC(C5)C2)C4)C3)c(OC)c1 (stereo not drawn),-5.4,2.5*,x,x,8.5
O=c1cc(CSc2nnc(Nc3ccccc3)s2)nc2sccn12,-3.2,0.9,x,x,4.9
COc1ccc(C2C=C(c3ccc(Br)cc3)Nc3nc(N4C(=O)CCC4=O)nn32)cc1 (stereo not drawn),-2.7,1.9,1,1,1.4
Clc1ccccc1CSc1nnc(-c2ccccn2)n1Cc1ccco1,2.0,1.2,0.9,1,-2.6
COC(=O)C12CC3CC(C1)CC(n1cnc(Cl)n1)(C3)C2,-12.8,x,x,2.3*,12.4
CCOc1ccc(OCC)c(NC(=O)CN(c2ccc(C)cc2)S(=O)(=O)c2c(C)noc2C)c1,-0.8,1.5,0.9,1,0.2
N#CCCn1c(=S)[nH]c2ccccc21,-2.5,2.6*,x,x,0.1
Oc1ccc(CN2CCc3ccccc3C2)c2cccnc12,-11.1,2.1*,x,0.5,10.7
CC1CCCN(C(=O)COC(=O)c2n[nH]c3ccccc23)C1 (stereo not drawn),-8.2,2*,0.8,1.5,5.3
CCCC[C@@H]1C[C@H]1C(NC(=O)c1ccco1)c1ccccc1C(F)(F)F (stereo partly drawn),x,x,x,1.2,x
COC(=O)c1ccc(C(/C=C/[C@@H](C)C(=O)NCc2ccc(C)o2)NC(=O)OCc2ccccc2)cc1 (stereo partly drawn),x,x,x,1.2,x
SMILES,PTPN22 act,PLAP act,TNAP act mid DEA,MT1-MMP txn act,LYP inh 2
CCOC(=O)Cc1[nH]nc2c1C(c1cc(OC)ccc1OC)C(C#N)=C(N)O2 (stereo not drawn),-1.8,1.6,0.9,1.1,0.8
CCCCCCCCCCSc1n[nH]c(NC(C)=O)n1,-2.8,2.9*,x,1.2,2.1
COC(=O)C1CCN(C(=O)COC(=O)c2n[nH]c3ccccc23)CC1,-2.8,x,0.9,1.2,1.3
COC(=O)c1ccc(C(NC(=O)c2ccco2)[C@]2(C)C[C@H]2C2CCCCC2)cc1 (stereo partly drawn),x,x,x,1.1,x
Cc1oc(-c2ccccc2)nc1C(=O)Nc1nccs1,-4.0,2*,0.9,1.6,3.4
C=CCN=C(NC#N)SCC(=O)c1cccc(OC)c1,-5.7,0.8,0.9,2*,4.8
C=CCNC(=S)NNC(=O)c1cccn(Cc2ccc(Cl)c(Cl)c2)c1=O,-25.1,1,x,x,27.6*
COc1ccc(Cl)cc1N1C(=O)/C(=C\c2sccc2C)N=C1SCC(=O)NC1CC1,-3.5,1.4,x,x,1.1
COC(=O)Cc1[nH]nc2c1C(c1cccc(OC)c1OC)C(C#N)=C(N)O2 (stereo not drawn),x,2*,1,1.1,x
CCC1=C2CC[C@H]3C(=O)NC(=O)[C@H]3[C@H]2[C@@]2(C)C(=NCCc3c[nH]c4ccccc34)OC(=O)N2C1=O,x,x,x,1.2,x
N=C1C(c2nc3ccccc3[nH]2)=C(O)CN1c1ccc(CC(=O)O)cc1,-14.6,2.6*,x,0.9,16.6
CCCCOC(=O)c1ccc(NC(=O)CSCc2n[nH]c(=O)[nH]2)cc1,-1.0,2.1*,1.2,1,0.0
COCCCNc1ncnc2c1[nH]c1ccccc12,-31.3,1,x,x,33.6*
O=C(CC(c1ccccc1)c1ccccc1)Nc1ncn[nH]1,-3.5,2.9*,1.4,1.1,1.6
C[C@@]1(C(NC(=O)c2ccccc2)c2ccc(-c3ccccc3)cc2)C[C@H]1C1CCCCC1 (stereo partly drawn),x,x,x,1.1,x
CC(=O)Nc1nc(N2C(=O)c3ccccc3C2=O)n(-c2ccccc2)n1,-1.7,1.5,1,x,5.3
CCOC(=O)Cn1c(=O)oc2cc(S(=O)(=O)Nc3ccc(F)cc3)ccc21,-6.5,1.1,1.1,1,6.0
Cc1cccc(NS(=O)(=O)c2cc(C(=O)N3CCc4ccccc4C3)ccc2Cl)c1C,-7.3,1.4,x,x,11.9
CC1(C)Cc2c(sc(NC(=O)c3ccco3)c2C(=O)O)CO1,0.3,1.1,x,1.3,2.3
COc1ccc2[nH]c3c(NCc4ccco4)ncnc3c2c1,-4.3,0.9,x,2.1*,7.5
COc1ccc(-c2c3c(=O)n(C)c(=O)n(C)c3cn2C2CCCCC2)cc1,0.8,1.3,0.9,1.2,-0.2
COc1ccc(-c2csc(NC(=O)c3nc(-c4ccccc4)oc3C)n2)cc1,-6.5,1,x,x,10.9
COc1ccc(N2CCN(CC(=O)Nc3nc4c(s3)CC(C)CC4)CC2)cc1 (stereo not drawn),-8.1,2.9*,1.2,1,7.9
Cc1nc(Nc2nc3ccccc3o2)nc2c1CCC2,-15.0,2.7*,1.3,x,13.7
CCOC(=O)Cc1[nH]nc2c1C(C1C=CCCC1)C(C#N)=C(N)O2 (stereo not drawn),2.4,2.1*,0.9,1,-3.3
O=C(CCCSc1nc2ccccc2[nH]1)Nc1nnc(-c2ccccc2)o1,21.2,2.1*,x,1.2,-17.2
Cc1cc(Cl)c(S(=O)(=O)NC(C(=O)O)C(C)C)cc1OCC(=O)NC1CCCCC1 (stereo not drawn),-0.9,2*,x,1.2,3.5
